# Screens as filed in PubChem.
# DAGLB inh – DAGLB lipase inhibitors, primary screen, biochemical, fluorescence, HTS. Diacylglycerol lipase-beta (Homo sapiens), Q8NCG7. HEK293T DAGLB membrane lysate, EnzChek fluorogenic substrate. inhibition, % at 5.17 µM. 340,000 compounds, 0.059% hits; in the data active means inhibition above about 34%
# ABHD5 PLIN5 PPI – ABHD5-PLIN5 interaction inhibitors, primary screen, cell lysate, split luciferase complementation, luminescence; inhibition, % at 4 µM; Split G. princeps luciferase complementation, 4 h; AID 602281, 2012; 360,000 compounds, 0.78% hits; Perilipin-5 (Homo sapiens) + 1-acylglycerol-3-phosphate O-acyltransferase ABHD5 (Homo …;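 active means inhibition above the mean inhibition across every tested compound plus 3 SD, cut at about 22% in these data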
# Rtt109 Vps75 – inhibitors of C. albicans Rtt109/Vps75 HAT, primary screen, biochemical, ThioGlo CoA-SH fluorescence, plate reader; 330,000 compounds, 0.16% hits; inhibition, % at 34.9 µM; AID 540336, 2011; purified Rtt109/Vps75, 4 h; Histone acetyltransferase RTT109 (Candida albicans (strain SC5314 / ATCC MYA-2876)), …;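 active means inhibition of at least 50% in every replicate; inconclusive means best replicate reaches 50% inhibition but some replicates fall short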
# Target sequence (Q5AAJ8 whole entry, looked up): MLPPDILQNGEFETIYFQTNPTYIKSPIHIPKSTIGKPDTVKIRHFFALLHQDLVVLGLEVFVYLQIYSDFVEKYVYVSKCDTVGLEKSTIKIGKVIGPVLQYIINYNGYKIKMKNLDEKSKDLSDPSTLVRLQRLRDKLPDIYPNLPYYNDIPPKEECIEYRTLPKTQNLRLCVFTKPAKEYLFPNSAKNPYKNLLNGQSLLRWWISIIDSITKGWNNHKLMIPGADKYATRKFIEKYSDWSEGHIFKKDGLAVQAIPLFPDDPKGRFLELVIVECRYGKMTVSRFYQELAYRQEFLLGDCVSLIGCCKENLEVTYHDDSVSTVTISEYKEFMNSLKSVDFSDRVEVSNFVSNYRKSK
# Cardio protect – cardioprotection against H2O2-induced cell death, primary screen, uHTS, H9c2 cells, ATPLite luminescence; H9c2 cardiomyocytes, H2O2 injury protection, 2 h; 360,000 compounds, 0.63% hits; AID 588492, 2011; protection from H2O2 cell death, % at 20 µM;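 active means compounds giving at least 50% protection of heart cells from peroxide-induced death in the single-dose screen, raw or plate-pattern-corrected value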
# Myeloid diff MLP – induction of myeloid progenitor differentiation, primary screen, cell-based, flow cytometry, MLPCN library; ER-HoxA9 myeloid progenitors, lysozyme-GFP differentiation; calls only at 10 µM; 360,000 compounds, 1% hits; AID 624256, 2012;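 active means normalized GFP-positive differentiation at or above the plate's own cutoff, the solvent-only control mean plus 3 SD; inconclusive means no clear call, values can overlap the other calls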;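 further: cells exposed to compound for four days before flow analysis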
# sPLA2-III inh – human group III sPLA2 inhibitors, primary screen, biochemical, QFRET, BODIPY PC-A2 liposome substrate; Group 3 secretory phospholipase A2 (Homo sapiens), Q9NZ20; QFRET BODIPY PC-A2 liposome hydrolysis, fluorescence; inhibition, % at 12.2 µM; 370,000 compounds, 0.56% hits; AID 743126, 2013;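 active means inhibition above mean plus 3 SD of compounds lying within the high and low control bounds, cut at about 19% in these data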
# hGIII sPLA2 conf – human group III sPLA2 inhibitors, confirmation, biochemical, QFRET, triplicate; shares compounds with sPLA2-III inh; recombinant hGIII-sPLA2, BODIPY PC-A2 QFRET fluorescence; inhibition, % at 12.2 µM; 2,000 compounds, 34% hits;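 active means mean inhibition across triplicates above the hit cutoff set in the earlier primary screen, cut at about 19% in these data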
# 535nm interf – 535nm fluorescence optical interference, confirmation, artefact control for HGIII-sPLA2 inhibitor project, biochemical, QFRET; shares compounds with sPLA2-III inh; BODIPY FL product fluorescence interference; inhibition, % at 12.2 µM; 2,000 compounds, 8.5% hits; AID 743282, 2014;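 active means average inhibition above the solvent-only control mean plus 3 SD, cut at about 6% in these data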
# BODIPY interf DR – 535nm fluorescence optical interference, dose response, artefact control for HGIII-sPLA2 inhibitor project, biochemical, QFRET. shares compounds with sPLA2-III inh. BODIPY FL product fluorescence interference, cell-free. IC50, µM. 240 tested, under 10 active. AID 743455, 2014;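 active means IC50 at or below 10 µM; inactive means IC50 above 10 µM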
# Hits are given with their value; n = inactive; u = inconclusive; x = no result given. Sampled rows, rich in hits. Any-hit rate of the full collection: about 2.9%.
SMILES,DAGLB inh,ABHD5 PLIN5 PPI,Rtt109 Vps75,Cardio protect,Myeloid diff MLP,sPLA2-III inh,hGIII sPLA2 conf,535nm interf,others
CCN(C(=O)CSc1nc(C)nc2sc(C)c(C)c12)C1CCS(=O)(=O)C1 (stereo unspecified),n,n,n,n,n,n,x,x,
CCCP(=O)(CCC)CCP(=O)(c1ccccc1)c1ccccc1,n,n,n,n,n,20,n,n,
COc1ccc(NC(=S)N2CCN(c3ccccc3)CC2)c(OC)c1,n,n,n,n,n,n,x,x,
COc1ccc(NC(=S)N2CCN(Cc3ccc(C)cc3)CC2)cc1,n,n,n,n,n,n,x,x,
Cc1cccc(-n2c(=O)c3c4c(sc3n3c(=S)[nH]nc23)CCC4)c1,x,n,n,n,n,n,x,x,
CCN(CC)c1ccc(NC(=O)Cn2c(C(C)NC(=O)c3ccc(C)cc3)nc3ccccc32)cc1 (stereo unspecified),n,n,n,n,n,n,x,x,
CC1CCCN(C(C(=O)NC2CCCCC2)c2cc3c(cc2[N+](=O)[O-])OCO3)C1 (stereo unspecified),n,n,n,n,n,20,n,n,
CC(=O)Nc1ccc(NC(=S)NC(=O)c2ccc([N+](=O)[O-])cc2)cc1,n,n,n,n,n,24,n,n,
CCCOC(=O)C(C)n1cnc2sc(C)c(C)c2c1=O (stereo unspecified),n,n,n,n,n,n,x,x,
COc1ccc(CCCc2nnc(SCC(=O)Nc3cccc(C)c3)o2)cc1,n,n,n,n,n,n,x,x,
Cc1cccnc1NC(=S)Nc1ncccc1C,n,n,n,n,n,n,x,x,
S=c1[nH]nc(-c2ccccn2)n1/N=C/c1cccc2ccccc12,n,n,n,n,n,21,27,n,
COc1ccc(C(=O)NNC(=S)NC(=O)c2cccs2)cc1,n,n,n,n,n,21,40,n,BODIPY interf DR=n
CC(=O)Nc1ccc(C(=O)OCC(=O)NCc2ccccc2)cc1,n,n,n,n,n,n,x,x,
COc1ccccc1CNC(=O)CCNC(=O)Cn1cnc2ccccc2c1=O,n,n,n,n,n,n,x,x,
Cc1cccc(-c2ccc3ncnc(NCc4cccnc4)c3c2)c1,n,n,n,n,n,n,x,x,
Fc1cccc(Cl)c1Cn1ncc2ccccc21,n,n,n,n,n,n,x,x,
CC(C)c1ccc(NC(=O)C2CCN(C(=O)[C@@H]3Cc4ccccc4CN3)CC2)cc1,n,n,n,n,u,n,x,x,
O=C1N/C(=N\N=C\c2cccs2)SC1Cc1cccc(Cl)c1Cl (stereo unspecified),n,n,n,n,x,20,n,n,
Cc1cccc(-c2nnn3c2nc(NCCc2ccc(S(N)(=O)=O)cc2)c2ccccc23)c1,n,n,n,n,n,22,n,n,
Cc1ccccc1/C=N/n1c(-c2cc(-c3ccccc3)n[nH]2)n[nH]c1=S,n,n,n,n,n,26,n,n,
C[C@@H]1COC(=O)[C@H](NC(=O)OCC2c3ccccc3-c3ccccc32)C/C=C\C[C@@H](CC(=O)N[C@@H](CO)Cc2ccccc2)C(=O)N1,n,n,n,n,n,n,x,x,
O=C(CNC1CCCC1)Nc1cc(Cl)ccc1[N+](=O)[O-],n,n,n,n,n,21,n,n,
CCOc1ccccc1NC(=S)Nc1ncccc1C,n,n,n,n,n,23,n,n,
S=c1nc[nH]c2c1[nH]c1ccc(Cl)cc12,n,n,n,n,n,20,n,n,
SMILES,DAGLB inh,ABHD5 PLIN5 PPI,Rtt109 Vps75,Cardio protect,Myeloid diff MLP,sPLA2-III inh,hGIII sPLA2 conf,535nm interf,others
O=C(Nc1ccc(-c2noc(-c3ccccc3F)n2)cc1)c1cccs1,n,n,n,n,n,21,n,n,
Cc1cc(C)c(S(=O)(=O)n2nc(C)c(Br)c2C)c(C)c1,n,n,n,n,n,19,n,n,
CN(C)CCCNc1ccc(-c2nn(C)c(=O)c3ccccc23)cc1[N+](=O)[O-],n,n,n,n,n,n,x,x,
CC1Cc2nc(SCC(=O)NCc3ccccc3)n(Cc3ccccc3)c(=O)c2S1 (stereo unspecified),n,n,n,n,n,n,x,x,
O=c1[nH]nc(SCCS(=O)(=O)c2ccc(F)cc2)n1-c1ccc2c(c1)OCCO2,n,n,n,n,n,21,n,n,
Cc1ccccc1-c1cc(C(=O)NCc2cccc(C(F)(F)F)c2)nn1CC1CC(c2cccc([N+](=O)[O-])c2)=NO1 (stereo unspecified),n,n,n,n,n,n,x,x,
Cc1ccccc1C(=O)NCc1nnc(SCC(=O)N2CCN(c3ccccc3)CC2)n1C,n,n,n,n,n,n,x,x,
c1csc(-c2nnc(NC3CCCCC3)c3ccccc23)c1,n,n,n,n,n,21,n,n,
COc1ccc(C(=O)NC(C)CCc2ccccc2)c(O)c1 (stereo unspecified),n,n,n,n,n,n,x,x,
Cc1cccc(NC(=O)NNC(=O)c2ccc3ccccc3c2O)c1,n,n,n,n,n,29,30,n,BODIPY interf DR=n
Cn1cnc(CCNC(=O)C[C@H]2CC[C@@H]3[C@H](COC[C@H](O)CN3C(=O)C3CCCC3)O2)c1,x,n,x,x,n,n,x,x,
Cc1ccc(NC(=O)NNC(=O)c2cc3ccccc3cc2O)cc1,n,n,n,n,n,27,n,n,
CCCCn1c(=O)nc2n(-c3ccc(C)cc3)c3ccccc3cc-2c1=O,n,n,n,n,u,n,x,x,
COc1cccc(-c2cnc3c(NC=O)cc(-c4ccc(S(C)(=O)=O)cc4)cn23)c1,x,n,x,n,n,n,x,x,
N=C(N)SCc1ccc(Cl)cc1Cl,n,n,n,n,n,39,n,n,
CCOC(=O)c1cnc2ccc(OCC)cc2c1NCc1ccccc1OC,n,n,n,n,n,24,n,n,
NC(=Nc1nc(-c2ccccn2)cc2ccccc12)c1ccccn1,n,n,n,n,u,21,n,n,
